From PubChem BioAssay (EPA / NIEHS) come the findings set out here.

Each structure is given as a SMILES string. Results filed as inconclusive are left out. Activity calls are given as the source filed them. How the source made its calls, unless noted: active means hit-call score of the fitted dose curve at least 0.9, where 1 is the maximum; inactive means score below 0.9.

Assay [1] has as its target Paired box protein Pax-6 (Homo sapiens) (UniProt P26367). The assay can be described thus: ATG_Pax6_CIS: Attagene CIS-FACTORIAL HepG2 Assay for human Paired Box 6 (PAX6) (AID 2282956). Particulars: HepG2 CIS-FACTORIAL PAX6 reporter transcription, RNA readout; actives raise or lower the signal. Put shortly:
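Values derive from bidirectional curve fitting of reporter mRNA signal relative to DMSO. HepG2 cells bearing transfected cis-regulated MRTUs were exposed for 24 h; transcripts were read by RT-PCR and capillary electrophoresis.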

Assay [2] can be described thus: ATG_PXRE_CIS: Attagene CIS-FACTORIAL HepG2 Assay for human Pregnane X Receptor Element (PXRE) (AID 2282957). Conditions: HepG2 Attagene CIS-FACTORIAL PXRE reporter, mRNA; actives raise or lower the signal. The method in brief:
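Read-out: fluorescence of reporter-specific RT-PCR products resolved by capillary electrophoresis, fitted bidirectionally relative to DMSO. Human HepG2 liver cells carried transfected cis-promoter reporter units and were exposed to chemicals for 24 h.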

Assay [3] in a line: ATG_PPRE_CIS: Attagene CIS-FACTORIAL HepG2 Assay for human Peroxisome Proliferator-activated Response Element (PPRE) (AID 2282958). Conditions: HepG2 PPRE cis-element reporter, Attagene transcription factor profiling; actives raise or lower the signal. Put shortly: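 After human HepG2 hepatoma cells were transiently transfected with cis-promoter reporter constructs, they were exposed to test chemicals for 24 hours. Reporter RNA was then reverse-transcribed, PCR-amplified, FAM-labeled, HpaI-digested and quantified by capillary electrophoresis.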

The nature of assay [4]: ATG_RORE_CIS: Attagene CIS-FACTORIAL HepG2 Assay for human RAR-related Orphan Receptor Element (RORE) (AID 2282959). Particulars: HepG2 Attagene cis-factorial RORE reporter, mRNA; actives raise or lower the signal. Put shortly: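 Measured here: transcript induction of a cis-regulated reporter in HepG2 cells transiently transfected via FuGene 6. After 24 h, RNA was processed by RT-PCR and fluorescent capillary electrophoresis; DMSO defined baseline activity.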

Assay [5] is described as follows: ATG_Sox_CIS: Attagene CIS-FACTORIAL HepG2 Assay for human SRY-box transcription factor (SOX) (AID 2282960). Particulars: HepG2 Attagene cis-factorial SOX reporter, mRNA; actives raise or lower the signal. The method in brief:
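Using transiently transfected HepG2 cells, reporter transcription driven by cis elements was assessed 24 h after dosing. Signal was fluorescence of capillary-separated RT-PCR products, with DMSO defining baseline activity.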

In assay [6] the target is Transcription factor Sp1 (Homo sapiens) (UniProt P08047). The assay can be described thus: ATG_Sp1_CIS: Attagene CIS-FACTORIAL HepG2 Assay for human Specificity Protein 1 (Sp1) (AID 2282961). Particulars: HepG2 Sp1 cis-reporter transcription, actives raise or lower the signal. Put shortly:
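After transient transfection of HepG2 cells with cis-promoter reporter units and 24 h chemical treatment, reporter transcripts were quantified by RT-PCR and capillary electrophoresis fluorescence. Gain- and loss-of-signal fitted against DMSO.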

The target in assay [7] is Signal transducer and activator of transcription 3 (Homo sapiens) (UniProt P40763). The assay can be described thus: ATG_STAT3_CIS: Attagene CIS-FACTORIAL HepG2 Assay for human Signal Transducer and Activator of Transcription 3 (STAT3) (AID 2282963). Conditions: HepG2, Attagene cis-factorial STAT3 reporter transcription; actives raise or lower the signal. The method in brief:
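Fluorescence intensity of 6-FAM-labelled reporter fragments, separated by capillary electrophoresis after RT-PCR, gave the signal. Cells were HepG2 transfected with cis-element reporter units and treated 24 h; fitting was bidirectional relative to DMSO.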

Assay [8] is described as follows: ATG_TA_CIS: Attagene CIS-FACTORIAL HepG2 Assay for human TA Basal Promoter (AID 2282964). Conditions: HepG2 Attagene CIS-factorial TA basal promoter reporter; actives raise or lower the signal. The method in brief:
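Fluorescence from labelled RT-PCR reporter fragments, separated by capillary electrophoresis, gives the signal. Cells: HepG2 transiently carrying multiple reporter units, 24 h chemical dosing. Gain or loss relative to DMSO.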

A short description of assay [9]: ATG_TCF_b_cat_CIS: Attagene CIS-FACTORIAL HepG2 Assay for human T-Cell-Factor with beta-catenin (TCF/b-cat) (AID 2282965). Conditions: HepG2 TCF/beta-catenin cis-reporter transcription, actives raise or lower the signal. The method in brief:
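Cells of the HepG2 line carry transiently transfected reporter units whose promoters respond to endogenous factors. Twenty-four hours post-dosing, reporter mRNA induction is measured by fluorescent RT-PCR and capillary electrophoresis, with DMSO as baseline.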

Assay [10] is described as follows: ATG_TAL_CIS: Attagene CIS-FACTORIAL HepG2 Assay for human TAL Basal Promoter (AID 2282966).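 Further: background control endpoint measuring basal TAL promoter reporter mRNA not a specific factor.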 Particulars: HepG2 Attagene cis-factorial TAL promoter reporter; actives raise or lower the signal. Put shortly: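 HepG2, transient MRTU transfection, 24 h compound exposure; RNA → oligo(dT) RT → PCR → 6-FAM primer extension → HpaI digest → CE fluorescence. Bidirectional curve fit vs DMSO. Background-control readout.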

The nature of assay [11]: ATG_TGFb_CIS: Attagene CIS-FACTORIAL HepG2 Assay for human Transforming Growth Factor (TGF) (AID 2282967). Particulars: HepG2 Attagene CIS TGFb reporter, mRNA transcription; actives raise or lower the signal. Put shortly: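 Bidirectional fitting relative to DMSO gave the endpoint. Underlying data: reporter mRNA from HepG2 cells carrying transiently transfected cis-regulated reporter constructs, harvested 24 h after dosing and analyzed by RT-PCR and capillary electrophoresis.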

The nature of assay [12]: ATG_VDRE_CIS: Attagene CIS-FACTORIAL HepG2 Assay for human Vitamin D Receptor Element (VDRE) (AID 2282968). Conditions: HepG2 VDRE cis-reporter transcription, actives raise or lower the signal. The method in brief: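 Compounds were applied for 24 h to HepG2 cells transfected with promoter-regulated reporter units. Total RNA was reverse-transcribed, and reporter amplicons were fluorescently labelled and sized by capillary electrophoresis.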

Assay [13] has as its target Nuclear receptor subfamily 1 group I member 3 (Homo sapiens) (UniProt Q14994). The assay can be described thus: ATG_CAR_TRANS: Attagene TRANS-FACTORIAL HepG2 Assay for human Constitutive Androstane Receptor (CAR) (AID 2282969; active means hit-call score of the fitted dose curve at least 0.9, where 1 is the maximum;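 further: activators raise reporter mRNA above DMSO so AC50 marks induction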). Conditions: HepG2 Attagene TRANS-FACTORIAL CAR reporter. Put shortly: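 Transiently transfected HepG2, multiplex TRANS reporters (CAR-Gal4 chimera driving GAL4-UAS reporter). 24 h dosing. Readout: reporter transcript by RT-PCR + capillary electrophoresis, fluorescence intensity; positive direction vs DMSO.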

Assay [14] concerns the target X-box-binding protein 1 (Homo sapiens) (UniProt P17861). The assay can be described thus: ATG_Xbp1_CIS: Attagene CIS-FACTORIAL HepG2 Assay for human X-box Binding Protein 1 (XBP1) (AID 2282972). Particulars: HepG2 XBP1 cis-element reporter, Attagene multiplex; actives raise or lower the signal. Put shortly: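 Human hepatoma HepG2, cis-element reporter system, 24 h treatment; mRNA quantified by RT-PCR/CE fluorescence; fit relative to DMSO.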

Assay [15] can be described thus: ATG_M_19_TRANS: Attagene TRANS-FACTORIAL HepG2 Assay for M19 Transcription Factor (Internal Marker) (AID 2282974; active means hit-call score of the fitted dose curve at least 0.9, where 1 is the maximum). Particulars: HepG2 Attagene TRANS-FACTORIAL M19 internal marker reporter. Put shortly: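 Gain-of-signal in reporter mRNA, relative to DMSO, was scored from capillary electrophoresis fluorescence. HepG2 cells carried transiently transfected multiple reporter transcription units and were incubated with test chemicals for 24 h.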

The target of assay [16] is Steroid hormone receptor ERR1 (Homo sapiens) (UniProt P11474). The assay can be described thus: ATG_ERRa_TRANS: Attagene TRANS-FACTORIAL HepG2 Assay for human Estrogen-Related Receptor alpha (ERRa) (AID 2282971; active means hit-call score of the fitted dose curve at least 0.9, where 1 is the maximum). Conditions: HepG2 Attagene TRANS reporter, ERRa transactivation. Put shortly: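 Transfected HepG2, 24 h dosing, ERRa-Gal4 chimera driving GAL4-UAS reporter. Readout: reporter mRNA via RT-PCR plus capillary electrophoresis (fluorescence). Positive direction vs DMSO control.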
Steroid hormone receptor ERR1 (Homo sapiens), sequence (P11474 whole entry, looked up, the tested form may be a part): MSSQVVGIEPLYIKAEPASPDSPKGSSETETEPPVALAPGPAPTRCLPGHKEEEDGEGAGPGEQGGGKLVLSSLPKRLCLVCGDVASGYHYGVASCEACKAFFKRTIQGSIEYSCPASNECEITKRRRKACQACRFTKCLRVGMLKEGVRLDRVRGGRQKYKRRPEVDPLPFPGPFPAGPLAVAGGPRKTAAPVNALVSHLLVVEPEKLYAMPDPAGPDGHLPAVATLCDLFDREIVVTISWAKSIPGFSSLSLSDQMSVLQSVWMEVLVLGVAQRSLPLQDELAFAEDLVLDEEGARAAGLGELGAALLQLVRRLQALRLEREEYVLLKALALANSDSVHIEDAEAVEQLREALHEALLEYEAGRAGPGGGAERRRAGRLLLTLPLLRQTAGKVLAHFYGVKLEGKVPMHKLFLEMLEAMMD

Assay [17] deals with Androgen receptor (Homo sapiens) (UniProt P10275). The assay can be described thus: ATG_AR_TRANS: Attagene TRANS-FACTORIAL HepG2 Assay for human Androgen Receptor (AR) (AID 2282973; active means hit-call score of the fitted dose curve at least 0.9, where 1 is the maximum). Conditions: HepG2 Attagene TRANS-FACTORIAL AR reporter transcription. Put shortly: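 Readout is reporter transcript abundance, quantified by fluorescent RT-PCR products separated on capillary electrophoresis. Human HepG2 liver cells carried transiently transfected NR-Gal4 chimera plus GAL4-UAS reporter constructs and were dosed for 24 h; activity scored upward versus DMSO.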
Androgen receptor (Homo sapiens), sequence (P10275 whole entry, looked up, the tested form may be a part): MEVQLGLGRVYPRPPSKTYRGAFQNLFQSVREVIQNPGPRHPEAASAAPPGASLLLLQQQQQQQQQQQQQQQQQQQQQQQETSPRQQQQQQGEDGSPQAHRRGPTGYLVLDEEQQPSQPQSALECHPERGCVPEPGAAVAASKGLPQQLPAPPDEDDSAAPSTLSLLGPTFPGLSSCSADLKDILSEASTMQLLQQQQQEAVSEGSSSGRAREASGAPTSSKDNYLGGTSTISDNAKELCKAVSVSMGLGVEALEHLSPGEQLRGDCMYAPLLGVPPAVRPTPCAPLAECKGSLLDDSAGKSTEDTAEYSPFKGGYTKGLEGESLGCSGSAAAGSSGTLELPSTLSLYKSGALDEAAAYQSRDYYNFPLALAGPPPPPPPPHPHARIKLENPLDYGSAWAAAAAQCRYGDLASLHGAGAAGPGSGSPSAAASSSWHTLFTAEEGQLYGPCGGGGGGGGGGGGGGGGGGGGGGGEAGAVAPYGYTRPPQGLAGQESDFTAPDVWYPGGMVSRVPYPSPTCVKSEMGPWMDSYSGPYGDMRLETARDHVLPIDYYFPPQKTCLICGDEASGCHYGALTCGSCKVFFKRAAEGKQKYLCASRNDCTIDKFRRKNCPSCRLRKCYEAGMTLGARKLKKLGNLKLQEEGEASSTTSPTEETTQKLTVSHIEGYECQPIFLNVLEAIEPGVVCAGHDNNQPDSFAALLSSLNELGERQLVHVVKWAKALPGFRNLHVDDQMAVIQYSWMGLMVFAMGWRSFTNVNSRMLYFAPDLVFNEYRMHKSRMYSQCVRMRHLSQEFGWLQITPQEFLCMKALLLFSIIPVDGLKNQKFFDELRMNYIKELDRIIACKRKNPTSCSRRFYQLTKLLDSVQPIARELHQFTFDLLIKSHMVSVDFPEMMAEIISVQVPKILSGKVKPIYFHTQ

Assay [18] concerns the target Estrogen receptor (Homo sapiens) (UniProt P03372). The assay can be described thus: ATG_ERa_TRANS: Attagene TRANS-FACTORIAL HepG2 Assay for human Estrogen Receptor alpha (ERa) (AID 2282970; active means hit-call score of the fitted dose curve at least 0.9, where 1 is the maximum). Conditions: HepG2 Attagene TRANS ERa GAL4 reporter, mRNA. The method in brief:
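Reporter mRNA induction after 24 hours, detected by fluorescent RT-PCR and capillary electrophoresis, gives the read-out. Cells are HepG2 transiently transfected with GAL4-UAS reporter transcription units responding to chimeric NR-Gal4. Activity is taken as gain of signal over DMSO baseline.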

Usually AC50 stands for the midpoint of the concentration-response curve, whichever way the signal moves.

Nuclear receptor subfamily 1 group I member 3 (Homo sapiens), sequence (Q14994 whole entry, looked up, the tested form may be a part): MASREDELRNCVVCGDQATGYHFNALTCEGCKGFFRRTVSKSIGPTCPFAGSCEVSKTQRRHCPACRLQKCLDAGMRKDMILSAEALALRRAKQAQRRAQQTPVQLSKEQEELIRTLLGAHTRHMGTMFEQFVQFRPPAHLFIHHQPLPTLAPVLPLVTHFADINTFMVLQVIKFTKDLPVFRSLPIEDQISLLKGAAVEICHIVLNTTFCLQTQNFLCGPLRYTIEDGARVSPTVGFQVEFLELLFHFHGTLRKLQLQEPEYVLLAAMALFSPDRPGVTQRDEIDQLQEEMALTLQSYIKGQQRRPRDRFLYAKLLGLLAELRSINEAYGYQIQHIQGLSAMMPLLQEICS
Signal transducer and activator of transcription 3 (Homo sapiens), sequence (P40763 whole entry, looked up, the tested form may be a part): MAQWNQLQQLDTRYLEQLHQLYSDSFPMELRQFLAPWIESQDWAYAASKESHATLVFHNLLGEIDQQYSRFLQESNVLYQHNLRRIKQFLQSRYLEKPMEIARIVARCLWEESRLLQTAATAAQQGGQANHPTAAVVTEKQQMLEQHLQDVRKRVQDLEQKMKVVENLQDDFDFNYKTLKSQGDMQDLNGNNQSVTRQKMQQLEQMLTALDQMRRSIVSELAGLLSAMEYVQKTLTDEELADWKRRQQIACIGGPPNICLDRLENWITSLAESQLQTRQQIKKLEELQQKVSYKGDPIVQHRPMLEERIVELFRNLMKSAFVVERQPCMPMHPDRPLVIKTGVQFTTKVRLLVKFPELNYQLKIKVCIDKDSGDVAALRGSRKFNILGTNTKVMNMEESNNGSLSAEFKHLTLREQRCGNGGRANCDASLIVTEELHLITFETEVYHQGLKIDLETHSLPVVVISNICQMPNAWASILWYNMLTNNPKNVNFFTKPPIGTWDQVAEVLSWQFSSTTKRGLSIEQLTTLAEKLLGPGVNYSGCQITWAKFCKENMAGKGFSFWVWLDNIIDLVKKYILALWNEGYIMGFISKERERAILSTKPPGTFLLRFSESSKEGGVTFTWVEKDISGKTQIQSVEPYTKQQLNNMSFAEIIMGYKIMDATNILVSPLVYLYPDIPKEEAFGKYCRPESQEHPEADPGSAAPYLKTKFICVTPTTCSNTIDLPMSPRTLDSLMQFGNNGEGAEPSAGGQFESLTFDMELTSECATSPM
Paired box protein Pax-6 (Homo sapiens), sequence (P26367 whole entry, looked up): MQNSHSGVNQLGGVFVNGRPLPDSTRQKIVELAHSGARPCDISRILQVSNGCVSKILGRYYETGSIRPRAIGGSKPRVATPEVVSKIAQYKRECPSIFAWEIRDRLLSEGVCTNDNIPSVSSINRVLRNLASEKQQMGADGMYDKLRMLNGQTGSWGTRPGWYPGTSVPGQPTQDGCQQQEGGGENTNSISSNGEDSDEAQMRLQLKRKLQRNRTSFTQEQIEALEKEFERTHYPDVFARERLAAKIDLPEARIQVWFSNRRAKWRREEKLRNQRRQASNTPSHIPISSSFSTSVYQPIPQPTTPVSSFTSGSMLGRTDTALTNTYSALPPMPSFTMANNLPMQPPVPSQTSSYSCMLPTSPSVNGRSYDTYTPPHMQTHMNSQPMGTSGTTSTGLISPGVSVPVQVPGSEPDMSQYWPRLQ
Transcription factor Sp1 (Homo sapiens), sequence (P08047 whole entry, looked up): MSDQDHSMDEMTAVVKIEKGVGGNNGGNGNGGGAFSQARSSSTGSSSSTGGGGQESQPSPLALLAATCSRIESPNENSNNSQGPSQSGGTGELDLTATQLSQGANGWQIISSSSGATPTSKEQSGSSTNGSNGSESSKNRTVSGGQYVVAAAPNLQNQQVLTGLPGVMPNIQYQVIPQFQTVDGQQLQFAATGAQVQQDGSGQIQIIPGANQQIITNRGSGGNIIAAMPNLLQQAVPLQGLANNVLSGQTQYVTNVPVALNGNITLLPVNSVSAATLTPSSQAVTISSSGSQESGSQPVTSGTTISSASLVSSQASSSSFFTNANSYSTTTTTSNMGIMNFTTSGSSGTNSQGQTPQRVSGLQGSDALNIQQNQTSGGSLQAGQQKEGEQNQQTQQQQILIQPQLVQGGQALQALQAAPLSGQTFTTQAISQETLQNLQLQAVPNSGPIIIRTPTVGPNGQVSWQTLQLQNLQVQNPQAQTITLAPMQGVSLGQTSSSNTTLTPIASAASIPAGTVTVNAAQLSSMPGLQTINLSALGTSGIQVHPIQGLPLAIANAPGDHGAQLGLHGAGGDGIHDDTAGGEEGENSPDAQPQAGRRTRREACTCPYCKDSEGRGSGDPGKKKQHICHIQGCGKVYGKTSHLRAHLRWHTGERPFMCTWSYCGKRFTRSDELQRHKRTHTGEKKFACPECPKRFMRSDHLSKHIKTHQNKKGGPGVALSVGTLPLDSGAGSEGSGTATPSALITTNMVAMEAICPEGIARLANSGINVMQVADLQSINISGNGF
X-box-binding protein 1 (Homo sapiens), sequence (P17861 whole entry, looked up): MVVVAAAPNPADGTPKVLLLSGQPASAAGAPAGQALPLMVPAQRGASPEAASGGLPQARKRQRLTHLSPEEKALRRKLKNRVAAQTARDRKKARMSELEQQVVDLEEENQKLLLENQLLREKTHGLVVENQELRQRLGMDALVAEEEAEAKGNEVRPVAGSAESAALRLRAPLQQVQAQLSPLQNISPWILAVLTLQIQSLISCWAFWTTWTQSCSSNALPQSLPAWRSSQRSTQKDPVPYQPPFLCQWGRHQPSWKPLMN
Estrogen receptor (Homo sapiens), sequence (P03372 whole entry, looked up, the tested form may be a part): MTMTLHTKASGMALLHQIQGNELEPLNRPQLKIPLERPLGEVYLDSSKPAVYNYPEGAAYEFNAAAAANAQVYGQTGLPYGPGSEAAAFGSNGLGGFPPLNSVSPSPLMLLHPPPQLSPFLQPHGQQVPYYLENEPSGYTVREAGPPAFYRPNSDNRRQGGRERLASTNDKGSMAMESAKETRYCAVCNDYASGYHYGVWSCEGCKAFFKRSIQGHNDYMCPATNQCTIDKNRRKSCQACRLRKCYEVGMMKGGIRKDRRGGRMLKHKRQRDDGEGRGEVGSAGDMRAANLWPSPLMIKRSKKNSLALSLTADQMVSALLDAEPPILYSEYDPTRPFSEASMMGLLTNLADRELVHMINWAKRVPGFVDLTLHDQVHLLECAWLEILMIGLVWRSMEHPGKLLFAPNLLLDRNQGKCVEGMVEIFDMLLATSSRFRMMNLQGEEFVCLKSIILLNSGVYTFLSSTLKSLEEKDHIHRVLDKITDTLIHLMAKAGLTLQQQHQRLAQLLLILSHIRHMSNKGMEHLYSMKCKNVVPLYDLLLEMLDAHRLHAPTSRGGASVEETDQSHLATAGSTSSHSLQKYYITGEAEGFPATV

`CCOc1nc(F)cc2nc(S(=O)(=O)Nc3c(Cl)cccc3Cl)nn12`: the compound was classed as inactive in [1], in assay [3], in [4], in assay [5], in assay [6] and in assay [7]. Besides, the outcome in assay [8], in [9], in assay [10], in [11], in assay [12] and in assay [13] was inactive. Besides, the outcome in assay [14] and in [15] was inactive. For the same compound, the AC50 in [2] was 10.1 µM (active).
In the case of `CCCCOCN(C(=O)CCl)c1c(CC)cccc1CC`, the compound was classed as inactive in assay [1], in [3], in assay [5], in [6], in [7] and in assay [8]. The outcome in assay [9], in assay [10], in [11], in assay [13], in assay [16] and in assay [14] was inactive. The compound was called inactive in [17] and in assay [15]. The AC50 in assay [2] is 0.265 µM (active); in assay [12], 0.5 µM (active).
Turning to `CC1(C)C(C=C(Cl)Cl)C1C(=O)OC(C#N)c1cccc(Oc2ccccc2)c1` (configuration not stated), the call in assay [1], in assay [4], in assay [5], in [6], in assay [7] and in assay [8] was inactive. The compound was classed as inactive in assay [9], in assay [10], in [11], in assay [13], in assay [14] and in [15]. Moreover, the AC50 in [2] is 2.32 µM (active); in [12], 4.91 µM (active).
As to `COCC(C)N(C(=O)CCl)c1c(C)csc1C` (configuration not stated), the compound was called inactive in assay [1], in assay [3], in assay [4], in [5], in [6] and in assay [7]. The result in assay [8], in [9], in assay [10], in assay [11], in [18] and in assay [14] was inactive. Also, the AC50 was 1.06 µM (active) in assay [2] and 1.84 µM (active) in assay [12].
`CC(C)(C)C(=O)C(Oc1ccc(Cl)cc1)n1cncn1` (configuration not stated): the result in assay [1], in [4], in assay [5], in [6], in assay [7] and in assay [8] was inactive. For the same compound, the compound was classed as inactive in [9], in [10], in assay [11], in assay [13], in [14] and in assay [15]. For the same compound, the AC50 in [2] was 5.02 µM (active); in assay [3], 50 µM (active); in assay [12], 34.4 µM (active).
Regarding `CCOP(=S)(OCC)Oc1nc(Cl)n(C(C)C)n1`, the outcome in assay [1], in [4], in [5], in assay [6], in assay [7] and in assay [8] was inactive. Moreover, the compound was classed as inactive in assay [9], in [10], in assay [11] and in [14]. Besides, the figures for the AC50 in assay [2] and in assay [12] were 0.655 µM (active) and 5.61 µM (active), respectively.
For the compound `O=P(O)(O)CCCl`, the compound was classed as inactive in [1], in assay [2], in assay [3], in assay [4], in [5] and in assay [6]. Moreover, the result in assay [7], in [8], in assay [9], in assay [10], in assay [11] and in assay [12] was inactive. The outcome in assay [14] was inactive.
For the compound `CC(C)Nc1nc(Cl)nc(NC(C)C)n1`, the compound was classed as inactive in assay [1], in assay [3], in assay [5], in [6], in assay [7] and in assay [8]. The compound was classed as inactive in assay [9], in assay [10], in assay [11], in assay [12], in assay [13] and in [16]. In addition, the result in [14] was inactive. For the same compound, in [2], the AC50 is 15.3 µM (active).
Turning to `CCOC(=O)C(C)OC(=O)c1cc(Oc2ccc(C(F)(F)F)cc2Cl)ccc1[N+](=O)[O-]` (configuration not stated), the result in assay [1], in assay [5], in assay [6], in assay [7], in [8] and in assay [9] was inactive. Further, the compound was classed as inactive in [10], in assay [11], in assay [13] and in assay [14]. Besides, the AC50 was 7.84 µM (active) in assay [2], 11.7 µM (active) in assay [3], 50 µM (active) in assay [4] and 50 µM (active) in assay [18].
